Experimental data as given in PubChem BioAssay (NCATS).
Results filed as inconclusive are left out. Calls of active or inactive are those of the source. Calls come from the whole dose curve; as a rule, active = well fitted activation curve with a large enough effect in the main read-out, with a control signal flat (not every such curve was filed as active); inconclusive = small, poorly fitted or top-dose-only effect, or effect the other way, or a change in a side signal; inactive = flat fitted curve, though single readings scatter.

These molecules were tested against 3',5'-cyclic-AMP phosphodiesterase 4B (Homo sapiens) (UniProt Q07343) (assay: qHTS Assay for Inhibitors of PDE-IV (AID 607)). Settings: HEK293 ACTOne CNG channel cells, membrane potential fluorescence; series mostly up to 22.9 µM.
From the text: NIH Chemical Genomics Center [NCGC]
NIH Molecular Libraries Screening Centers Network [MLSCN]
The cyclic nucleotide phosphodiesterases (PDEs) are proteins that catalyze hydrolysis of 3', 5'-cyclic nucleotides, such as cyclic adenosine monophosphate (cAMP) and cyclic guanosine monophosphate (cGMP), to their corresponding 5'-nucleotide monophosphates. These enzymes play an important role in controlling cellular concentrations of cyclic nucleotides and have a central role in a variety of intracellular signaling events. cAMP PDEs are emerging as a promising class of drug targets in asthma and cardiovascular disease therapeutic areas.
There are no commercially available cell-based screening assays for PDE inhibitors: currently biochemical assays are done using pure substrates (cAMP or cGMP) and purified recombinant PDE enzymes. As with other biochemical screens on intracellular targets, false positives and false negatives may result from issues involving cell membrane permeability, cellular metabolism, and the like.
Here we report the development of a cell-based screening assay for cAMP phosphodiesterase (PDE) inhibitors. The assay is based on the BD ACTOne# technology (BD Biosciences) which utilizes a modified cyclic nucleotide-gated channel (CNG) to monitor intracellular cAMP changes in live cells. The CNG channel is localized on the plasma membrane, and opens when the intracellular cAMP level increases, resulting in ion flux and cell membrane depolarization. The influx of cations through the CNG channel can be quantified using membrane potential (MP) dyes. We modified the BD ACTOne technology to allow the detection of PDE inhibitors, and performed an inhibitor screen for PDE-IV, which is expressed endogenously in HEK293 cells. We optimized this assay in homogeneous 1536-well plate assay format for high throughput screening.
NCGC Assay Protocol Summary:
The medium contained 10% FBS (Invitrogen), 2 mM L-glutamine, and 250 ug/ml G418 (Cellgro) and 1 ug/ml puromycin (Clontech). ACTOneTM parental cells (BD Biosciences) were maintained in the same medium without puromycin.
The activity of the CNG channel was measured by BD ACTOneTM membrane potential dye kit (BD Biosciences). Forskolin, a positive control for cAMP activation and RO 20-1724, a PDE inhibitor, were both purchased from Sigma and solublized in DMSO.
Sequence,Parameter,Value,Description
1,Reagent,3 uL,1000 cells/well 1536 TC treated Black plate
3,Compound,0.5 uL,Kalypsys dispense RO 20-1724 100 uM final [A]
4,Reagent,3 uL,BD membrane potential dye
6,Compound,23 nL,Final concentration was 0.7nM to 22.9uM
8,Detector,EX 535 / EM 590 [B],Envision
Footnotes: [A] The stock 2 mM RO 20-1724 PDE inhibitor was made in 10 % DMSO. Parental cell line received 10 uM forskolin + 100 uM RO. [B] Envsion settings: Bottom Excitation 535/20 nm top emission 590/20, gain of 150 and 5 flashes per well.
Keywords: PDE, PDE-IV, cytotoxicity, flourescence, MLSMR, MLSCN, NIH Roadmap, qHTS, NCGC

3',5'-cyclic-AMP phosphodiesterase 4B (Homo sapiens), sequence (Q07343 whole entry, looked up): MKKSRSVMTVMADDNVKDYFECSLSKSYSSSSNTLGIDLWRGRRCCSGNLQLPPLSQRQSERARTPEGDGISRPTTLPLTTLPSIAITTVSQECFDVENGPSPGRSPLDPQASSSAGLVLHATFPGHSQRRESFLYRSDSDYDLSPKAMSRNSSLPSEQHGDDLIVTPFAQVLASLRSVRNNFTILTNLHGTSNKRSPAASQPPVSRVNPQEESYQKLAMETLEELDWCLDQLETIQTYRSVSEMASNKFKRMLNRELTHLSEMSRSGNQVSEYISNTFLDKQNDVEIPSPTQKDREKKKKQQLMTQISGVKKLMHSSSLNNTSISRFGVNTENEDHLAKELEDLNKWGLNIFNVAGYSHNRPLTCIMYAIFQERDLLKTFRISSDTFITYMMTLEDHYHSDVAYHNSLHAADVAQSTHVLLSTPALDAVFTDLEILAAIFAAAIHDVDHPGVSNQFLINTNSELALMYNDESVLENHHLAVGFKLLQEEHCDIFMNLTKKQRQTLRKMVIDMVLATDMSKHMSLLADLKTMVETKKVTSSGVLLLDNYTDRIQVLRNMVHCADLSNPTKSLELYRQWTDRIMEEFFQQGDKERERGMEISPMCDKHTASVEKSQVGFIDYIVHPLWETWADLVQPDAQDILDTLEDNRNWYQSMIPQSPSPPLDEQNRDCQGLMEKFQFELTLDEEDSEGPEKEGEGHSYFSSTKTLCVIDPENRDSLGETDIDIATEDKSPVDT

| SMILES | outcome |
| --- | --- |
| CC(=O)Oc1ccccc1C(=O)O | inactive |
| Cc1ccc(N(CC2=NCCN2)c2cccc(O)c2)cc1 | inactive |
| Nc1ccc(S(=O)(=O)Nc2ccnn2-c2ccccc2)cc1 | inactive |
| Cc1cc2c(C(C)C)c(O)c(O)c(C=O)c2c(O)c1-c1c(C)cc2c(C(C)C)c(O)c(O)c(C=O)c2c1O | inactive |
| Nc1nc2ccc(OC(F)(F)F)cc2s1 | inactive |
| NC[C@H](O)c1ccc(O)c(O)c1 | inactive |
| NS(=O)(=O)c1cc2c(cc1Cl)NC=NS2(=O)=O | inactive |
| N#Cc1ccc(C(c2ccc(C#N)cc2)n2cncn2)cc1 | inactive |
| Nc1nc2c(ncn2COCCO)c(=O)[nH]1 | inactive |
| C1COC(NC(C2CC2)C2CC2)=N1 | inactive |
| CCOC(=O)N1CCC(=C2c3ccc(Cl)cc3CCc3cccnc32)CC1 | inactive |
| NCCc1ccc(O)c(O)c1 | inactive |
| O=c1[nH]cnc2[nH]ncc12 | inactive |
| CCOC(=O)C1=C[C@@]2(CC)CCCN3CCc4c(n1c1ccccc41)[C@H]32 | inactive |
| Cc1oncc1C(=O)Nc1ccc(C(F)(F)F)cc1 | inactive |
| CCCC(CCC)C(=O)O | inactive |
| CCCCNc1cc(C(=O)O)cc(S(N)(=O)=O)c1Oc1ccccc1 | inactive |
| CC(C)(Sc1ccc(CCN(CCCCC2CCCCC2)C(=O)NC2CCCCC2)cc1)C(=O)O | inactive |

| SMILES | outcome |
| --- | --- |
| N=c1nc(N2CCCCC2)cc(N)n1O | inactive |
| NC(N)=NC(=O)c1nc(Cl)c(N)nc1N | inactive |
| CNC[C@H](O)c1cccc(O)c1 | inactive |
| O=c1n(CCCN2CCN(c3cccc(Cl)c3)CC2)nc2ccccn12 | inactive |
| O=C1CCc2cc(OCCCCc3nnnn3C3CCCCC3)ccc2N1 | inactive |
| Clc1cccc(Cl)c1NC1=NCCN1 | inactive |
| NNCCc1ccccc1 | inactive |
| Cc1[nH]c(=O)c(C#N)cc1-c1ccncc1 | inactive |
| CN1CCN(CCCN2c3ccccc3Sc3ccc(C(F)(F)F)cc32)CC1 | inactive |
| Cc1cn[nH]c1 | inactive |
| O=NN(CCCl)C(=O)NCCCl | inactive |
| Cc1ccc2c(c1)C(=O)[C@@]1(O)CCN(c3ccccc3)C1=N2 | inactive |
| COc1ccc2nc(S(=O)Cc3ncc(C)c(OC)c3C)[nH]c2c1 (stereo not given) | inactive |
| NC(=O)c1cnccn1 | inactive |
| Cn1cnc([N+](=O)[O-])c1Sc1ncnc2nc[nH]c12 | inactive |
| N[C@@H]1CONC1=O | inactive |
| CCN(c1ccccc1)c1cc(NC)[n+](C)c(C)n1 | inactive |
